Hsp70 activator = Hsp70 transcriptional activation, primary screen; HeLa Hsp70 promoter luciferase reporter, luminescence; scaled: vehicle 0, proteasome-inhibitor control 100%; activation, % at 10 µM; 0.04% of 200,000 active; AID 1203;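 active = activation above the mean across all tested compounds plus 3 SD, cutoff set per campaign, cut at about 5.5% in these data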;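 also: 100% = MG132 at 30 µM as the positive control and 0% = DMSO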
S1P4 agonist = activates the human S1P4 receptor; O95977; S1P4-expressing cell line, agonist reporter assay; activation, % at 4.98 µM; 0.35% of 220,000 active; in the data active = activation above about 11%;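 also: 0% = DMSO vehicle and 100% = reference agonist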
Target sequence (O95977 whole entry, looked up): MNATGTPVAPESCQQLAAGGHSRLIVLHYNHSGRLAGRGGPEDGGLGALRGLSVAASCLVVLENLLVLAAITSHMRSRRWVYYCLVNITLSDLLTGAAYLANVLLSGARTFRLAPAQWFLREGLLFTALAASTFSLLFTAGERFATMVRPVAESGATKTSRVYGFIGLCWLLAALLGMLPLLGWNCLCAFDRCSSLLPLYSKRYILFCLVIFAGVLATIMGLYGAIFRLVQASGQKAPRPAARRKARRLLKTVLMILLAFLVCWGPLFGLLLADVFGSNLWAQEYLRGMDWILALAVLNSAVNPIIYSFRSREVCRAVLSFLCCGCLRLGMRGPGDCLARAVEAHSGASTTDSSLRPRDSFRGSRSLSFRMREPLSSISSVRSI
S1P4 antagonist = blocks the human S1P4 receptor; S1P4-expressing cells, antagonist mode, reporter read-out; inhibition, % at 4.98 µM; 0.26% of 220,000 active; in the data active = inhibition above about 29%;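 also: 0% = wells stimulated with agonist and 100% = vehicle wells without agonist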
S1P3 antagonist = S1P3 (human) receptor antagonism. Q99500. CHO S1P3 NFAT-BLA reporter, FRET fluorescence, antagonist mode. inhibition, % at 4.98 µM. 0.27% of 170,000 active;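 active = inhibition above the plate cutoff, the mean inhibition of test wells on that plate plus 3 SD, cut at about 28% in these data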;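 also: cells challenged with S1P at its EC80 of 0.8 µM; blue over green emission ratio from cleaved BLA substrate after 4 h stimulation; 0% = S1P-stimulated wells and 100% = unstimulated DMSO-only wells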
HSF1 activator = increases HSF-1 driven luciferase reporter signal. 1.7% of 300,000 active. activation, % at 9 µM. NIH3T3-HGL HSF-1 luciferase reporter, MG132, 8 h; 100% = twice DMSO control signal;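 active = mean replicate activation of at least 50% with a set share of replicates each reaching 50%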;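 also: 0% = median of the neutral control wells and 100% = twice that signal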
HSF1 inhib = HSF1 inhibition | activity change, negative = inhibition, % at 7.5 µM (by protocol) | NIH3T3-HGL HSE-luciferase, MG132-induced, luminescence 8 h; hits give low values | 0.77% of 300,000 active;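 active = more than half of replicate wells show activity change below -50%, luminescence cut by over half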;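 also: luciferase reports HSF-1 transcriptional activity via heat shock element; 0% = median of DMSO wells and -100% = zero luminescence signal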
Numbers without * were called inactive; · = no result shown. Rows were chosen to be rich in hits. Some 2.9% of all compounds tested hit in one or more screens of this group.

SMILES | Hsp70 activator | S1P4 agonist | S1P4 antagonist | S1P3 antagonist | HSF1 activator | HSF1 inhib
Cc1occc1C(=O)N/N=C/c1ccc(OCc2ccccc2)cc1 | · | 1 | 6 | 17 | 53* | 26
Cc1ccc(-c2cnn3c(N4CCOCC4)cc(C)nc23)cc1 | · | · | · | · | -68 | -68*
Cc1ccc(-n2[nH]c(C)c(/C=N/NC(=O)c3ccc([N+](=O)[O-])cc3)c2=O)c(C)c1 | 0 | 1 | -6 | -10 | 8 | 4
O=C(Nc1nccs1)c1ccc(-c2ccc([N+](=O)[O-])cc2)o1 | 0 | 1 | -28 | 6 | -20 | -13
CCCCCN(C(=O)CCC(=O)OCC(=O)N(CC)c1ccccc1)c1c(N)n(CCCC)c(=O)[nH]c1=O | · | · | · | · | 58* | 25
Cn1cc(C=O)c(-c2ccc3c(c2)OCCCO3)n1 | · | · | · | · | 89* | 42
O=C(Nc1nc2ccccc2[nH]1)c1ccccc1OC(F)F | · | · | · | · | 60* | 26
CCCn1c(=S)[nH]c2cc(C(=O)N(CCO)Cc3ccccc3)ccc2c1=O | · | · | · | · | 9 | 1
COc1cccc(C=O)c1OCCCOc1cccc2cccnc12 | · | · | · | · | 53* | 43
CC1(C)CC(=O)/C(=C\c2cccc([N+](=O)[O-])c2)C(C)(C)N1 | 0 | 4 | 3 | 11 | 76* | 52
O=C(NCc1ccco1)C(=S)N1CCCC1 | 0 | 0 | 5 | -16 | -10 | -4
Cc1cc(C)cc(NC(=O)C2CCC(CNC(=O)[C@@H]3Cc4ccccc4CN3)CC2)c1 (stereo partly specified) | · | · | · | · | -1 | -2
O=C(CCCCCCC(=O)NCc1ccccc1)NCc1ccccc1 | · | · | · | · | 0 | -6
CC(C)[C@H](NC(=O)OC(C)(C)C)C(=O)NCC1CCC(C(=O)N[C@@H](Cc2ccccc2)C(=O)O)CC1 (stereo partly specified) | · | · | · | · | -67 | -59*
N#CCN1CCN(CC(=O)Nc2cccc3ccccc23)CC1 | 0 | 0 | -5 | · | 5 | -10
O=P(O)(O)C(O)C(F)(F)C(F)(F)C(F)(F)C(F)F (stereo unspecified) | 0 | 2 | -6 | -12 | 10 | -18
COc1ccc(/C=C/C(=O)NC(=S)Nc2cc([N+](=O)[O-])ccc2O)cc1OC | 0 | -2 | 5 | -17 | 9 | 10
O=[N+]([O-])c1ccc(/C=N/n2cnc3ccccc32)s1 | 0 | 0 | -4 | 2 | 63* | 37
Cc1ccc(Cl)cc1N1CCN(C2CCCCC2NS(=O)(=O)c2ccccc2)CC1 (stereo unspecified) | · | · | · | · | 76* | 43
CCCOc1ccc(N2CC(C(=O)NC(C)C)CC2=O)cc1 (stereo unspecified) | 0 | 0 | -8 | -39 | -69 | -60*
O=C(COc1ccc([N+](=O)[O-])cc1)N(C1CCCCC1)C1CCS(=O)(=O)C1 (stereo unspecified) | · | · | · | · | 25 | 14
CCCc1nc2ccc(NC(C)=O)cc2c(=O)n1Cc1ccc(Cl)cc1 | 0 | 0 | -9 | -7 | 60* | 37
O=c1oc2cc(Cl)ccc2n1CSc1nc2ccccc2s1 | 0 | 0 | 14 | · | 104* | 63
Cc1cccc2cc3c(N)c(C#N)sc3nc12 | -1 | -2 | 12 | 12 | -63 | -54*
COc1ccc(N2CCN(CCCn3c(=S)[nH]c4ncccc4c3=O)CC2)cc1 | 0 | -2 | 4 | · | -64 | -56*
SMILES | Hsp70 activator | S1P4 agonist | S1P4 antagonist | S1P3 antagonist | HSF1 activator | HSF1 inhib
CN(c1ccccc1)c1ccc(/C=N/N2CCOCC2)cc1 | 0 | 3 | 8 | -2 | 61* | 19
COc1ccc(S(=O)(=O)NCC2CCCN(C(=O)C3CCCC3)C2)cc1 (stereo unspecified) | 0 | -3 | 2 | -19 | -70 | -62*
S=C(NCCc1ccc(Cl)cc1)NC1CCCC1 | 0 | -1 | 6 | 19 | 27 | 14
Cc1ccc(C)c2[nH]c(=O)c(CCNC(=O)C(C)(C)C)cc12 | 0 | 1 | -5 | -32 | -89 | -86*
Cc1ccc(S(=O)(=O)N/N=C\c2cn(-c3ccccc3)nc2-c2ccccc2)cc1 | 0 | 0 | -1 | · | -11 | -3
Cc1[nH]c2ccccc2c(=O)c1C(=O)/C=C/c1ccccc1 | · | -1 | 9 | 8 | 87* | 111
O=c1c2cccnc2[nH]c(=S)n1CCCN1CCN(c2ccc(F)cc2)CC1 | 0 | -2 | -4 | -8 | 26 | 6
Cc1cccc2c(C(=O)N3CCCCC3)cc(-c3ccccc3)nc12 | · | · | · | · | 27 | 20
Cc1ccc(C)c(S(=O)(=O)Nc2nc3ccc(S(N)(=O)=O)cc3s2)c1 | 0 | 0 | 6 | -35 | 18 | -4
CC(Oc1coc(CN2CCN(C(=O)c3ccco3)CC2)cc1=O)c1ccccc1 (stereo unspecified) | · | · | · | · | -16 | -1
CC(NC(=O)c1ccccc1)C(c1cccs1)N1CCOCC1 (stereo unspecified) | 0 | 0 | -3 | · | -3 | -9
COc1ccccc1-c1nc(-c2ccc(Br)cc2)no1 | 0 | 0 | 2 | 12 | 55* | 39
CC(C)C(=O)Nc1ccccc1C(=O)OCC(=O)c1ccc2c(c1)OCCO2 | 0 | -1 | -3 | -26 | -16 | -6
CC(C)(C)C(=O)/C=C/c1ccc(Oc2ccccc2)cc1 | · | 0 | 1 | 8 | -68 | -59*
CC1(C)CC(=O)C2=C(C1)N1C(=C(C#N)C2c2ccccc2Cl)N=C(N)c2ccccc21 (stereo unspecified) | 0 | 0 | -3 | 3 | 28 | 23
O=C(N/N=C/c1ccc([N+](=O)[O-])cc1)c1ccc(COc2ccccc2-c2ccccc2)cc1 | 0 | 0 | -11 | 7 | -2 | -3
CC(C)n1c(SCC(=O)NC2CCCCC2)nnc1-c1ccco1 | · | · | · | · | 67* | 11
O=C(O)c1ccc(COc2ccccc2Cl)cc1 | 0 | 2 | 0 | -9 | 4 | -5
COc1ccc(-c2nn(-c3ccccc3)cc2CO)cc1 | 0 | 2 | -7 | · | 24 | 10
O=C(Cn1nnc(-c2ccccc2)n1)Nc1cccc(S(=O)(=O)N2CCOCC2)c1 | · | · | · | · | 2 | -3
COc1ccc2[nH]c(-c3ccccc3)cc2c1 | · | 1 | -1 | 10 | 44 | 18
COc1ccc(C(CNC(=O)C2CCN(S(=O)(=O)c3ccc(F)cc3)CC2)N(C)C)cc1 (stereo unspecified) | · | · | · | · | 4 | -1
CC(=O)N1CCc2cc(S(=O)(=O)CCC(=O)Nc3c(C)n(C)n(-c4ccccc4)c3=O)ccc21 | 0 | 0 | -20 | -4 | 1 | -4
COC(=O)c1cnc(N2CCCN(S(=O)(=O)c3ccc(C(F)(F)F)cc3)CC2)nc1C(F)(F)F | · | -1 | -13 | 13 | 53* | 15
O=C(CSc1cn(Cc2ccccc2)c2ccccc12)Nc1nccs1 | 0 | -2 | -30 | 20 | 65* | 45
Cc1cc(C)n2nc(C(=O)N/N=C/c3c4ccccc4cc4ccccc34)nc2n1 | 0 | -1 | -20 | -3 | 188* | 144
CCN(CC)S(=O)(=O)c1ccc(N2CCOCC2)c(NC(=O)c2ccccc2F)c1 | 0 | 1 | -11 | -16 | -1 | 1
CCc1c(C(=O)Nc2ccc(OC)cc2)[nH]c(C)c1C(C)=O | 0 | 3 | -17 | 3 | -8 | 4
CCOC(=O)c1c(CN2CCC(C)CC2)n(C)c2cc(Br)c(OC)cc12 | · | 1 | -12 | 2 | 94* | 59
CC(C)N1CCC(N2CCN(C3CCCC3)CC2CCO)CC1 (stereo unspecified) | 0 | 1 | -42 | 1 | -63 | -56*

High-throughput results: PubChem BioAssay, several laboratories
